The list is not random: actives were taken first. Their share in the collection is about 9.4%.
ELG1 repair inh: blocks ELG1-dependent DNA repair in HEK293T cells | HEK293T ELG1-luciferase reporter, luminescence, 16 h; DNA damage induced by 5-fluorouridine | Potency, µM (series often up to 46.1 µM), without a hit: at the highest dose activity change, negative = inhibition, hits mostly inhibitors | 2.3% of 330,000 active; further: on the % scale 0 is the no-effect control and ±100 the full control effect; nearly all actives have a fitted effect of over 55% in size
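HEK293T cells expressing luciferase-tagged ELG1 (2,000/well) received 5-Fluorouridine plus compound or DMSO for 16 hr at 37 °C. Luciferase was read by ONE-Glo luminescence after 30 min at room temperature.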
SMN2 splice up: increases expression of the SMN2 splice variant | HEK293 SMN2-luciferase splicing reporter, luminescence, 30-36 h | Potency, µM (doses to about 46.1 µM), for the others: at the highest dose activity change, positive = activation, actives largely listed as activators | 2.8% of 210,000 active | AID 1458; further: % of control where 0% means no effect; nearly all actives have a fitted effect of over 55% in size
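HEK293 cells carry an SMN2 […]–luciferase reporter in which exon 7 inclusion puts luciferase in frame. Cells were plated 10-12 h before compound addition, then incubated 30-36 h at 37C. ONE-Glo luminescence was read; sodium butyrate at 4.5 mM final served as control.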
NPC1 promoter act: activates the NPC1 promoter; 2.4% of 320,000 active; Huh7 NPC1 promoter luciferase reporter, 24 h; Potency, µM (doses to about 9.22 µM), without a hit: at the highest dose activation, most hits filed as activators; AID 485313; further: % of control where 0% means no effect; nearly all actives have a fitted effect of over 60% in size
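In 1536-well qHTS, Huh7 cells harboring an NPC1 promoter–luciferase construct received compound for 24 h; activation was quantified by luminescence following luciferase reagent addition.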
Rab9 prom act: activators of Rab9 promoter | AID 485297 | Huh7 Rab9 promoter-luciferase reporter, luminescence, 24 h | Potency, µM (top dose mostly 9.22 µM), without a hit: at the highest dose activation, negative = inhibition, actives largely listed as activators | 2.8% of 320,000 active; further: % of control where 0% means no effect; nearly all actives have a fitted effect of over 60% in size
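Cells were plated at 1500 per well in reduced-serum medium with 10% FBS and left 2 h. Compound in DMSO was then added for 24 h at 37 °C. Reporter signal was read by luminescence after 10 min with luciferase detection reagent.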
ELG1 genotox: genotoxicity induction in ELG1-luciferase HEK293T cells. HEK293T ELG1-luciferase reporter, luminescence, 16 h. Potency, µM (highest dose often 46 µM), for inactives: at the top dose activity change, positive = activation, usual class: activators. 1.3% of 330,000 active; further: % of control where 0% means no effect; nearly all actives have a fitted effect of over 60% in size
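After overnight (16 hr) compound treatment at 37 °C, ELG1-luciferase HEK293T cells were lysed with ONE-Glo; luminescence quantified 30 min later at room temperature.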
FLuc counter: firefly luciferase modulation, counter-screen for miR-21 project. P08659. purified FLuc, Km substrates, luminescence inhibition. Potency, µM (titrated, usually from 57.5 µM), without a hit: at the top dose activity change, negative = inhibition, hits mostly inhibitors. 6.9% of 360,000 active. AID 588342;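 further: plate controls were vehicle for no effect and reference inhibitor for full effect; nearly all actives have a fitted effect of over 55% in size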
Target sequence (P08659 whole entry, looked up): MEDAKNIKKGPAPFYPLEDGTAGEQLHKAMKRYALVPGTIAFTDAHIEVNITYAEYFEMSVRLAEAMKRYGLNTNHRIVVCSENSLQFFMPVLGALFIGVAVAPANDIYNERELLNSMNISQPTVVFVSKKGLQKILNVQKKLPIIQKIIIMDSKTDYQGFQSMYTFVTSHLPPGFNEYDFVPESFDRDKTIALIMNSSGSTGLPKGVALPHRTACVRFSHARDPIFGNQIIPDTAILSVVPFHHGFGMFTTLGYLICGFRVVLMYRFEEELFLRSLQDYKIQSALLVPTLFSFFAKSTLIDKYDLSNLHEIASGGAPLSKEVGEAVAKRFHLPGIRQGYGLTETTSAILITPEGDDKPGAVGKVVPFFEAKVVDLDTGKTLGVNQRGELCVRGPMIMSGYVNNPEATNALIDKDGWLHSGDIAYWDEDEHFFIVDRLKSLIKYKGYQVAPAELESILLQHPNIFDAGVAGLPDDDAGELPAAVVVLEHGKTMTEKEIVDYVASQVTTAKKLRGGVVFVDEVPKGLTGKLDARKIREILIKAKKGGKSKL
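Biochemical qHTS of compounds, final roughly 60 µM downward over six points, against 10 nM purified firefly luciferase using Km concentrations of substrates (10 uM D-luciferin, 10 uM ATP) in Tris acetate pH 7.5 buffer; luminescence output.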
* hit, by the source's call; u = inconclusive; x = no result shown; [ ] = dose if it differs, or a comment. The call rests on the fitted dose curve; in most records, active means well fitted curve in the direction sought with a large enough effect; inconclusive means small, poorly fitted or top-dose-only effect, or another doubt; inactive means no such curve, though single readings can be large; an effect the other way counts as inactive or inconclusive. Potency means the concentration at half of the fitted maximal effect.

SMILES | ELG1 repair inh | SMN2 splice up | NPC1 promoter act | Rab9 prom act | ELG1 genotox | FLuc counter
c1ccc(C2=Nc3ccccc3OC2)cc1 | u | 13% | u | 3.5µM* | 7% | 3µM*
COc1cc(NC(=O)c2cccc(Cl)c2Cl)ccc1NC(=O)c1cc2ccccc2o1 | x | -23% | x | x | x | 0%
COC(=O)C1=C(C)N(Cc2ccccc2)C(=NCc2cccc(C(F)(F)F)c2)N[C@H]1c1cccc(C(F)(F)F)c1 | 18µM* | x | -3% | -6% | -11% | 1%
CC1CCC(N2CC(=O)N(C3CCCCC3)C(c3ccc(Cl)cc3)C2=O)CC1 (centres undefined) | x | x | x | x | x | 1%
C=CCc1c(C)nc(-c2ccccc2)nc1N/N=C/c1ccncc1 | u | 26% | 14% | 28% | -5% | 6µM*
Cc1cc(C(=O)CSc2nc(N)cc(N)n2)c(C)n1-c1cccc(F)c1 | 18% | -37% | 3% | -5% | -2% | 24µM*
Cc1c(N=C(N)/N=C(\N)Nc2ccc(Br)cc2)c(=O)n(-c2ccccc2)n1C | -17% | -10% | -1% | -5% | -3% | 1%
CCOc1ccc(C(=O)Nc2c(C(=O)Nc3ccccc3OC)oc3ccccc23)cc1OCC | x | 9% | x | x | x | u
Cc1ccccc1NC(=O)CSc1nccn1C | x | -11% | x | x | x | 3%
COc1cc(C=C(c2nc3ccccc3s2)c2nc3ccccc3s2)cc(OC)c1O | u | -16% | 2% | -4% | -2% | 15µM*
CSc1ncc(C(=O)NCc2ccc(F)cc2)c(-c2ccccc2)n1 | x | x | x | x | x | 0%
COc1ccc(Cn2c(C(=O)O)c(CNCCc3ccccc3Cl)c3ccc(C)cc32)cc1 | x | x | x | x | x | -10%
CN(C)CCNC(=O)CN1C(=O)COc2ccc(S(=O)(=O)N3CCCC3)cc21 | x | 26% | x | x | x | 1%
COc1ccc(CCNC(=O)c2cc(=O)[nH]c3ccc(S(=O)(=O)N4CCCCC4C)cc23)cc1OC (centres undefined) | x | x | x | x | x | -7%
COc1cccc(CC(=O)N2CCc3nc(-c4ccccc4)c4c(c3C2)CO[C@@H](C)C4)c1 | x | 1%[9.22 µM] | x | x | x | x
N#Cc1nc(-c2cccc3ccccc23)oc1NCC1CCCO1 (centres undefined) | -1% | x | 7% | 25% | u | 12µM*
c1csc(C2=NNC(=NC3CCCCC3)SC2)c1 | u | 13µM* | 1.3µM* | 1µM* | u | 4.8µM*
COc1ccccc1NC(=O)C1=C(C)Nc2nc(-c3ccco3)nn2C1c1ccccc1F (centres undefined) | x | -9% | x | x | x | -5%
CN1CCN(c2ccccc2NC(=O)c2ccc(-c3ccc(Cl)cc3Cl)o2)CC1 | 21µM* | 1% | -4% | -11% | -8% | -18%
COc1ccc(CCNC(=O)CN2C(=O)NC(c3ccccc3)(c3ccccc3)C2=O)cc1 | 26µM* | x | x | x | -3% | x
COCCNc1nnnc2c1sc1nc(N3CCOCC3)c3c(c12)CC(C)(C)OC3 | 4.1µM* | -1% | -3% | 1% | 5% | -4%
CCC(C(=O)O)n1ccc2cc(S(=O)(=O)N3CCCCC3)ccc21 (centres undefined) | x | -1% | x | x | x | -19%
Cc1ccnc(NC(=O)c2ccc(S(=O)(=O)N3CCC(C)CC3)cc2)c1 | u | x | -2% | -4% | 0.73µM* | 6.7µM*
O=C(Cn1cc(S(=O)(=O)Cc2ccc(F)cc2)c2ccccc21)NCCc1ccccc1 | x | x | x | x | x | -2%
CCOc1ccc(NC(=O)CCS(=O)(=O)c2cc3c4c(c2)CCN4C(=O)CC3)cc1 | x | x | x | x | x | 3%
SMILES | ELG1 repair inh | SMN2 splice up | NPC1 promoter act | Rab9 prom act | ELG1 genotox | FLuc counter
O=C(CCNc1ccc(F)cc1)c1cc2ccccc2o1 | 0% | 1% | -5% | 0% | 8% | -5%
COc1ccccc1NC(=O)Nc1cccc(C(=O)O)c1 | u | -14% | u | u | 1% | 12µM*
CC(C)c1ccc(NC(=O)CCCc2nc(-c3ccc(Cl)cc3)no2)cc1 | x | x | x | x | x | -2%
Cc1ccc(NC(=O)CSc2nncn2C)c(C)c1 | x | 7% | x | x | x | 1%
CC(C)c1ccc2c(c1)NC(c1ccc(F)cc1)=NC(c1cccs1)=N2 | x | -1% | x | x | x | -18%
CC(=O)c1ccc(C(=O)N(Cc2cccnc2)c2nc3c(C)c(C)ccc3s2)cc1 | x | x | x | x | x | -20%
Cc1cc(C)c(NC(=O)Cc2ccc(-n3c(C)nc4cccnc43)cc2)c(C)c1 | x | x | x | x | x | -7%
COc1ccc(-c2noc(N3CCC(C(=O)Nc4ccc(F)cc4F)CC3)n2)cc1 | -14% | x | 0% | 22% | 0% | 3%
Cc1ccccc1C(=O)Nc1cccc(C(=O)N/N=C/c2ccc3c(c2)OCO3)c1 | -1% | x | 17% | u | 7% | 3µM*
O=C(Nc1cccc(S(=O)(=O)N2CCCC2)c1)c1ccc2c(=O)n3c(nc2c1)CCCCC3 | 5.8µM* | -57% | -6% | -22% | -10% | 12µM*
COc1cccc(CN(Cc2ccco2)S(=O)(=O)c2ccc(S(=O)(=O)NCc3ccccc3)cc2)c1OC | 12µM* | -25% | -5% | -3% | -3% | 9%
COc1cc2oc(-c3ccc(O)cc3)cc(=O)c2c(O)c1OC | u | x | 24% | 0% | u | 19µM*
O=C(NN/C(=N/S(=O)(=O)c1ccc(Cl)cc1)c1ccccc1)c1cccc(Cl)c1 | u | x | 4µM* | u | 16µM* | 6µM*
Cc1c(C(=O)N(CCO)Cc2ccccc2)oc2c(F)cccc12 | u | x | u | u | u | 17µM*
CCCC(=O)Nc1nnc(SCC(=O)NC2CC2)s1 | 16% | x | 0% | 2% | 3% | 0%
Cn1c(NCc2ccccc2)nc2c1c(=O)n(Cc1ccc(Br)cc1)c(=O)n2C | 21µM* | -26% | -2% | 1% | -14% | 7%
O=C(O)c1cc(/C=C/c2ccc(N3CCOCC3)cc2)nc2ccccc12 | u | u | u | u | 13% | 0.48µM*
O=C(CSc1c2c(nc3ccccc13)CCC2)Nc1ccc(F)cc1F | x | -5% | x | x | x | -13%
COc1ccc(NS(=O)(=O)c2cc3[nH]c(=O)c(=O)[nH]c3cc2C)cc1OC | x | x | x | x | x | -1%
COc1ccc(Cn2c(-c3ccco3)nc3oc4cc(OC)ccc4c(=O)c3c2=O)cc1 | 0% | 4% | 3.2µM* | 4µM* | u | u
CCc1nnc(NC(=O)CSc2ccc(-c3ccccc3OC)nn2)s1 | u | -3% | -7% | -4% | 8% | u
CC(=O)N=Nc1[nH]c(N)c2ccccc12 | 7% | 14% | -8% | 0% | 1% | -2%
CC(C)c1ccc(S(=O)(=O)/N=C2\C=C(NS(=O)(=O)c3ccccc3)C(=O)c3ccccc32)cc1 | u | x | 8% | 12% | -10% | 19µM*

Bioassay records from PubChem.
